Assay results published in PubChem BioAssay (NCATS).
Results filed as inconclusive are left out. Where a call stands in place of a potency, no number is given. Activity calls are given as the source filed them. Calls come from the whole dose curve; as a rule, active = well fitted cell-killing curve with a large enough effect; inconclusive = small, poorly fitted or top-dose-only effect; inactive = flat fitted curve, though single readings scatter.
Potency is the fitted concentration of half-maximal effect.

Test: Quantitative highthroughput screen to assess conditional lethalithy of P12 Ichikawa cells grown in RPMI1640 with dialyzed fetal bovine serum (RPMI+ds) (AID 1963880); note: nearly all actives have a fitted effect of over 35% in size
Settings: ATP luminescence, 48 h; Potency: P12-Ichikawa viability; series mostly up to 45.8 µM
From the text: Assay Provider: Jason Cantor Ph.D.
Department of Biochemistry
University of Wisconsin-Madison, Madison, WI, USA
Chemical screening studies have identified drug sensitivities across hundreds of cancer cell lines but most putative therapeutics fail to translate. Discovery and development of drug candidates in models that more accurately reflect nutrient levels in human blood is a major challenge. Here we performed high-throughput screens in conventional versus Human Plasma-Like Medium (HPLM) to identify compounds that were "missed" when screening using the artificial culture condition. Sets of conditional anticancer compounds spanned phases of clinical development and included non-oncology drugs were assessed. […] We also traced conditional phenotypes for several chemotherapeutics to availability of HPLM-specific metabolites and confirmed others for compounds whose reported targets are encoded by nonessential genes. Our findings establish generalizable strategies for exploiting conditional lethality in HPLM to reveal therapeutic candidates and mechanisms of action in cancer cells.
Described herein are the results of each viability screens against three cell lines: NOMO1 (an acute myeloid leukemia cell line); P12-Ichikawa (a T-cell acute lymphoblastic leukemia); and SEM (a B-cell ALL). Each assay was screened using 3 different cell culture media: homemade human plasma-Like medium with 10% dialyzed fetal bovine serum (HPLM+ds); RPMI1640 with 10% untreated FBS and 5mM glucose (RPMI+s); and RPMI1640 with 10% dialyzed fetal bovine serum and 5 mM glucose (RPMI+ds).
PROTOCOL TABLE (as described by Inglese J, Shamu CE and Guy RK. 2007)
SEQUENCE No. (e.g., 1, 2, 3, etc.); […] (e.g., Cells, Incubation, Reagent, etc.); VALUE and DESCRIPTION.
1; Cells; 5 uL; white, solid bottom 1536-well Greiner assay plate.
2; Compounds; 23 nL; Kalypsis pin tool (Wako USA) equipped with a 1536-well pin head to transfer to the assay plates.
3; Incubation; 48 hours; 37C incubation.
4; Reagent; 3 uL; CellTiter Glo (Promega).
5; Incubation; 5 min, room temperature
6; Detection; Luminescence, Viewlux PerkinElmer.
NOTES (numbers refer to Sequence numbers above)
1. Briefly, 5 ul of cell reagent was dispensed using a Multidrop Combi Dispenser. The NOMO1 and SEM cells were plated at 500 cells/well and the P12-Ichikawa line at 1000 cells/well.
2. After seeding the cells, 23 nL of MIPE 4.1 library compounds (in DMSO) were added to each plate using a Kalypsys 1536 Pintool dispenser. Bortezomib at final concentration of […] and DMSO were added to each plate as positive and negative controls respectively. For each screen, MIPE 4.1 compounds were added over an eleven-point concentration range […] in 3-fold dilutions.
3. Each plate was covered with a stainless steel gasketed lid to prevent evaporation and incubated for 48 hour at 37C, 95% relative humidity, and 5% CO2.
4-5. Three microliter CellTilter-GloTM luminescent substrate mix (Promega) reagent was added to the assay plate and incubated at room temperature for 5 min.
6. The luminescence signal was measured using a ViewLux (PerkinElmer) multiplate reader with a 2 second exposure time per plate. Data for each compound were normalized as percent viability such that measurements for DMSO and the empty well controls in each plate were defined as 100% and 0%, respectively.
In the case of `CCCCc1ccc(NS(=O)(=O)c2ccc(C)c(C(=O)N3CCN(c4cccc(C)c4C)CC3)c2)cc1`, the Potency is reported as “inactive”. With `O=C(C=Cc1cccnc1)NCCCCC1CCN(C(=O)c2ccccc2)CC1` the Potency was 5.3 nM (active). In the case of `COc1cccc(OC)c1-c1cc(C(=O)NC2(C(=O)O)C3CC4CC(C3)CC2C4)nn1-c1ccnc2cc(Cl)ccc12` (stereo not given), the Potency is reported as “inactive”. For `CCNC(=O)CCCC=CC[C@@H]1[C@H](C=CC(O)CCc2ccccc2)[C@@H](O)C[C@@H]1O` (stereo not given in full), the Potency was “inactive”. With `COc1cccc2c1C(=O)c1c(O)c3c(c(O)c1C2=O)C[C@@](O)(C(C)=O)C[C@H]3O[C@H]1C[C@H](N)[C@H](O)[C@H](C)O1` the Potency was 209 nM (active). For `Nc1ccc(S(=O)(=O)Nc2ccnn2-c2ccccc2)cc1`, the Potency was “inactive”. For `COc1ccc(-c2oc3c(CC=C(C)C)c(OC4O[C@H](CO)[C@@H](O)[C@H](O)[C@@H]4O)cc(O)c3c(=O)c2OC2O[C@@H](C)[C@H](O)[C@@H](O)[C@@H]2O)cc1` (stereo not given in full), the Potency was “inactive”. For `CC1(C)SCCN(S(=O)(=O)c2ccc(OCC#CCO)cc2)[C@@H]1C(=O)NO`, the Potency was “inactive”. With `Cc1ccc(NC(=O)C2(c3ccc4c(c3)OC(F)(F)O4)CC2)nc1-c1cccc(C(=O)O)c1` the Potency was 187 nM (active). With `CC(O)C1C(=O)N2C(C(=O)O)=C(SC3CNC(C(=O)N(C)C)C3)C(C)C12` (stereo not given) the Potency was “inactive”. For `CC[C@]1(O)C[C@@H]2CN(CCc3c([nH]c4ccccc34)[C@@](C(=O)OC)(c3cc4c(cc3OC)N(C=O)[C@@H]3C45CCN4CC=C[C@](CC)([C@H]45)[C@@H](OC(C)=O)[C@]3(O)C(=O)OC)C2)C1` (stereo not given in full), the Potency was “inactive”. With `N=c1ccn2c(n1)O[C@H]1[C@@H](O)[C@@H](CO)O[C@H]12` the Potency was 132 nM (active). In the case of `CC(C)[C@@H](CS(=O)(=O)C(C)C)N1C(=O)[C@@](C)(CC(=O)O)C[C@H](c2cccc(Cl)c2)[C@H]1c1ccc(Cl)cc1`, the Potency is reported as 1170 nM (active). In the case of `CCC(C=C[C@@H]1OC(=O)C=C[C@H]1C)=C[C@H](C)CC=CC(C)=C[C@@H](C)C(=O)[C@@H](C)[C@H](O)[C@@H](C)CC(C)=CC(=O)O`, the Potency is reported as 87.7 nM (active). For `CC(C)C[C@@H](N)[C@H](O)C(=O)N[C@H](C(=O)N[C@H](C(=O)N[C@@H](CC(=O)O)C(=O)O)C(C)C)C(C)C`, the Potency was “inactive”. For `CCC(C)n1ncn(-c2ccc(N3CCN(c4ccc(OC[C@H]5CO[C@](Cn6cncn6)(c6ccc(Cl)cc6Cl)O5)cc4)CC3)cc2)c1=O` (stereo not given in full), the Potency was “inactive”. In the case of `Cc1cc2cc3c(C)cc(=O)oc3c(C)c2o1`, the Potency is reported as “inactive”. With `C[C@@H]1[C@H](O)[C@@H](C)C=CC=CC=CC=CC=CC=CC=C[C@H](O[C@@H]2O[C@H](C)[C@H](O)[C@H](N)[C@@H]2O)C[C@@H]2O[C@](O)(C[C@@H](O)C[C@@H](O)[C@H](O)CC[C@@H](O)C[C@@H](O)CC(=O)O[C@H]1C)C[C@H](O)[C@@H]2C(=O)O` the Potency was “inactive”. In the case of `C=CCc1cccc(C=NNC(=O)CN2CCN(Cc3ccccc3)CC2)c1O`, the Potency is reported as 13200 nM (active). For `OC[C@H]1OC(O)C[C@@H](O)[C@H]1O` (stereo not given in full), the Potency was “inactive”. For `O=C(c1ccc(F)cc1)C1CCN(CCn2c(=O)[nH]c3ccccc3c2=O)CC1`, the Potency was “inactive”. With `CN1CCN(c2c(F)cc3c(=O)c(C(=O)O)cn4c3c2OCN4C)CC1` the Potency was “inactive”. For `COc1ccc(S(=O)(=O)Nc2cc(-c3c(O)ccc4ccccc34)c(O)c3ccccc23)cc1`, the Potency was 18700 nM (active). In the case of `O=[N+]([O-])c1cn2c(n1)OC[C@@H](OCc1ccc(OC(F)(F)F)cc1)C2`, the Potency is reported as “inactive”. For `Cc1nc2c(-c3cnc(N)nc3)nc(N3CCOCC3)nc2n1C(C)C`, the Potency was 23.4 nM (active). For `CCCCCCCCCC(=O)N[C@@H](Cc1c[nH]c2ccccc12)C(=O)N[C@H](CC(N)=O)C(=O)N[C@@H](CC(=O)O)C(=O)N[C@@H]1C(=O)NCC(=O)N[C@@H](CCCN)C(=O)N[C@@H](CC(=O)O)C(=O)N[C@H](C)C(=O)N[C@@H](CC(=O)O)C(=O)NCC(=O)N[C@H](CO)C(=O)N[C@@H]([C@@H](C)CC(=O)O)C(=O)N[C@@H](CC(=O)c2ccccc2N)C(=O)O[C@@H]1C`, the Potency was “inactive”. With `CN1CCC(COc2cnc(-c3cccc(Cn4nc(-c5cccc(C#N)c5)ccc4=O)c3)nc2)CC1` the Potency was “inactive”. With `Nc1nc(=S)c2[nH]cnc2[nH]1` the Potency was 14800 nM (active). For `O=C(CCCCCCC(=O)Nc1ccccc1)NO`, the Potency was 3320 nM (active). In the case of `NC(N)=NC(=O)c1nc(Cl)c(N)nc1N`, the Potency is reported as 13200 nM (active). With `COc1cc(-c2nn(C3CCC(N4CCN(C(C)=O)CC4)CC3)c3ncnc(N)c23)ccc1NC(=O)c1cc2ccccc2n1C` (stereo not given) the Potency was “inactive”. For `CNCc1ccc(-c2[nH]c3cc(F)cc4c3c2CCNC4=O)cc1`, the Potency was “inactive”. In the case of `COc1ccc(C2(C#N)CCC(C(=O)O)CC2)cc1OC1CCCC1` (stereo not given), the Potency is reported as “inactive”. With `O=C(O)CCC=CCC[C@@H]1[C@H](N2CCCCC2)[C@@H](O)C[C@@H]1OCc1ccc(-c2ccccc2)cc1` the Potency was “inactive”. For `CSc1cccc(Nc2ncc3cc(-c4c(Cl)cccc4Cl)c(=O)n(C)c3n2)c1`, the Potency was “inactive”. In the case of `CCOC(=O)C1=C(N)Oc2ccc(Br)cc2C1C(C#N)C(=O)OCC` (stereo not given), the Potency is reported as “inactive”. For `NC(=O)OCC(COC(N)=O)c1ccccc1`, the Potency was “inactive”. In the case of `CCN(CCO)CCCC(C)Nc1ccnc2cc(Cl)ccc12` (stereo not given), the Potency is reported as 2640 nM (active). With `C[C@@H](N)C1CCC(C(=O)Nc2ccncc2)CC1` (stereo not given in full) the Potency was “inactive”. For `N[C@@H](Cc1ccc(O)c(O)c1)C(=O)O`, the Potency was “inactive”.
